Source: PubChem BioAssay (several laboratories)
TIM10 inh: inhibits growth of TIM10 yeast strain | S. cerevisiae TIM10 strain growth, BacTiter-Glo luminescence, 24 h | inhibition, % at 10 µM | hit rate 1.4% among 330,000;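 active = inhibition of 40% or more at the single tested concentration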;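 note: wild-type TIM10 isogenic control strain grown at permissive 25 °C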
tim10-1 inh: inhibits growth of tim10-1 mutant yeast; AID 463190; inhibition, % at 20 µM; hit rate 2.2% among 330,000; S. cerevisiae tim10-1 ts strain growth, BacTiter-Glo, 24 h;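 active = inhibition of at least 40%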;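 note: mutant grown at 25 °C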
PfHsp90 set2: reduces growth (ATP signal) of yeast expressing P. falciparum Hsp90. AID 504621. inhibition, % at 9.4 µM. S. cerevisiae expressing PfHsp90, BacTiter-Glo ATP, 48 h; yeast lacking PDR1 and PDR3 efflux regulators. hit rate 0.32% among 310,000;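 active = every replicate shows inhibition above about 80%, whatever the replicate mean, limit read from the data; inconclusive = mean inhibition reaches the set limit but some replicate falls short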
Calb FLC: C. albicans growth modulation with fluconazole. C. albicans CaCi-2 (fluconazole-resistant clinical isolate) + fluconazole, Alamar Blue growth, 48 h. growth inhibition, % (test concentration not listed). hit rate 0.57% among 300,000. AID 1979;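 active = growth inhibition above about 58% in most replicates, limit read from the data, passing the limit was not always enough; inconclusive = exactly half the replicates above a set limit; inactive = most replicates below a set limit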;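 note: all wells also contain fluconazole at 8 µg/ml as a sub-toxic cotreatment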
SKKanGAS inh: SKKanGAS growth inhibition | S. pyogenes SKKanGAS, kanamycin growth, BacTiter-Glo, 6 h | inhibition, % at 7.5 µM | hit rate 1.3% among 300,000 | AID 1662;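 active = mean replicate score, as percent of positive control median, at least 50; inconclusive = mean below 50 but one replicate at or above 50; inactive = mean and every replicate below 50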;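 note: strain carries kanamycin resistance gene driven by streptokinase promoter and grows in 40 µg/ml kanamycin; loss of luminescence reflects streptokinase promoter inhibition or plain growth inhibition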
tim23-1 inh: inhibits growth of tim23-1 mutant yeast; S. cerevisiae tim23-1 growth, BacTiter-Glo luminescence, 24 h; inhibition, % at 20 µM; hit rate 1.3% among 330,000;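 active = growth inhibition of the mutant yeast at or above 50%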;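 note: temperature-sensitive mutant grown at 25 °C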
tim23-1 confirm: tim23-1 yeast growth inhibition, confirmed; AID 463218; shares compounds with tim23-1 inh; hit rate 83% among 4,400; inhibition, % at 20 µM; S. cerevisiae tim23-1 growth, BacTiter-Glo luminescence, 24 h;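 active = inhibition above about 39% in either of two replicate wells at 20 µM, limit read from the data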;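 note: temperature-sensitive tim23-1 mutant grown at 25 °C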
Each line names hits and unclear results; the compound was inactive in the other large screens (follow-up assays come after a bar, where shown). Rows were chosen to be rich in hits. Some 4.7% of all compounds tested hit in one or more screens of this group.

COc1ccc(/C=C2/CCc3ccccc3C2=O)cc1CN1CCOCC1	none
Cc1noc(C)c1CSc1nc2ccccc2c(=O)n1-c1ccccc1	tim23-1 inh 52 | tim23-1 confirm 45
CS(=O)(=O)c1ccc2nc(NC(=O)c3ccco3)sc2c1	tim23-1 inh 54 | tim23-1 confirm 52
Cc1ccc2c(c1)C(=O)C(=O)N2c1ccc(C(F)(F)F)cc1	none (no result: Calb FLC, SKKanGAS inh)
O=C(NC12CC3CC(CC(C3)C1)C2)c1ccccc1	none
COc1cccc(C#Cc2c(C=O)n(C)c3ccccc23)c1	none (no result: Calb FLC, SKKanGAS inh)
Cc1ccc2occ(/C=N/NC(=O)c3ccncc3)c(=O)c2c1	tim23-1 inh 51 | tim23-1 confirm 51
C=C(C)CNC(=S)N/N=C/C1=CCC2CC1C2(C)C (stereo not drawn)	none
COc1ccccc1NC(=S)NCCc1ccccc1	none
COc1ccc(C(=O)c2sc(Nc3ccccc3F)nc2N)cc1	tim23-1 inh 50 | tim23-1 confirm 54
Cc1ccc2occ(/C=N/NC(=O)c3ccccc3O)c(=O)c2c1	Calb FLC 79, tim23-1 inh 53 | tim23-1 confirm 51
O=c1c2cn[nH]c2nc(SCc2c(F)cccc2F)n1-c1ccc(Cl)cc1	Calb FLC inconclusive, SKKanGAS inh 59, tim23-1 inh 52 | tim23-1 confirm 54
Cc1c(NCc2cc(Cl)cc(Cl)c2O)c(=O)n(-c2ccccc2)n1C	SKKanGAS inh 85, tim23-1 inh 55 | tim23-1 confirm inactive
COc1ccc(C2CC(=O)Oc3cc(C)c(Cl)c(C)c32)cc1 (stereo not drawn)	tim23-1 inh 51 (no result: Calb FLC, SKKanGAS inh) | tim23-1 confirm inactive
COc1ccc(Nc2nc3ccc(OC)cc3s2)cc1	tim23-1 inh 61 | tim23-1 confirm 40
COC(=O)C1=C(CCc2ccccc2)NC(=O)NC1c1ccc(Br)cc1 (stereo not drawn)	none
COCCNC(=O)/C(C#N)=C/c1ccc(C(=O)O)cc1	none
Cc1ccc2oc(C(=O)NCCCN3CCOCC3)c(C)c2c1	none
O=C(O)c1cccc(N/N=C(\N=Nc2ccccc2)c2ccccc2)c1	tim23-1 inh 53 | tim23-1 confirm 46
CCCCN1C(=O)C(=O)c2cc(Cl)ccc21	tim23-1 inh 59 (no result: Calb FLC, SKKanGAS inh) | tim23-1 confirm 55
O=[N+]([O-])c1ccccc1/C=N/n1c(C2CCCCC2)n[nH]c1=S	tim23-1 inh 59 | tim23-1 confirm 48
Cc1cc(C)cc(NC(=O)CN(C)CC(=O)N(CC(C)C)c2c(N)n(CC(C)C)c(=O)[nH]c2=O)c1	none (no result: Calb FLC, SKKanGAS inh)
CCOc1cc(/C=C2\COc3ccccc3C2=O)ccc1OCC(=O)N(C)C	tim23-1 inh 54 | tim23-1 confirm 53
NC(=S)N/N=C/c1coc2cc(Br)ccc2c1=O	tim23-1 inh 58 | tim23-1 confirm 58
Cc1cccc2c1N(CCCOc1ccccc1)C(=O)C2=O	tim23-1 inh 59 | tim23-1 confirm 56
COc1ccccc1CNC(=O)CCS(=O)(=O)c1ccc(Cl)cc1	none
Cc1cc(=O)nc2c3ccccc3n(C(C)C(=O)NCCN3CCOCC3)n12 (stereo not drawn)	none
Cc1ccc(-c2cc(-c3cccs3)[nH]n2)c(O)c1	tim23-1 inh 51 (no result: PfHsp90 set2) | tim23-1 confirm inactive
Oc1ccc(Cl)cc1CNc1cnc2ccccc2c1	tim23-1 inh 62 | tim23-1 confirm 64
COc1cccc(Nc2nc(-c3ccccc3)nc3ccccc23)c1	tim23-1 inh 50 | tim23-1 confirm 45
CN(C)c1ccc(/C=N/NC(=O)CCc2nc3ccccc3[nH]2)cc1	none
O=[N+]([O-])c1cc(O)c2ncccc2c1	Calb FLC 105, SKKanGAS inh inconclusive, tim23-1 inh 67 (no result: PfHsp90 set2) | tim23-1 confirm 70
C/C(=C\C(=O)OCC(=O)NCc1ccccc1)C(=O)OCC(=O)NCc1ccccc1	none
C/C(=N\NC(=S)Nc1cc(S(=O)(=O)N2CCOCC2)ccc1Cl)c1ccc(N2CCOCC2)cc1	none
O=C(NCCc1ccccc1)c1coc(=O)c(Br)c1	none
O=C1NN=C(c2ccc(Cl)cc2)CC1c1cccc(Br)c1 (stereo not drawn)	tim23-1 inh 53 | tim23-1 confirm 59
COc1ccccc1N(CC(=O)NCc1ccccc1)C(=O)CCC(=O)Nc1nccs1	none
C=CCn1c(SCC(=O)N2CCN(c3ccccc3)CC2)nc2c([nH]c3ccccc32)c1=O	none (no result: Calb FLC)
